45 compounds from PubChem BioAssay AID720513 (Broad Institute, 2013) can be followed below.

Among all 2,100 compounds or so, about 480 (23%) were called active. Inconclusive results (about 5%) are left out. Not all results are given here. Measured potencies and affinities stand elsewhere. Unmarked numbers belong to inactive results.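 Rule for the calls: active = fitted curve reaches 40% activation at or below the top valid concentration, in every replicate test; inconclusive = replicate tests disagree on the call; inactive = the rest, including activity in the opposite direction.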

The assay in a line: activators raising PGC1a acetylation in cells, dose response, cell-based, cherry-picked samples, set 6 (AID 720513).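 Note: cells made to overexpress flag tagged PGC1a plus GCN5 acetyltransferase by viral infection.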 As to conditions: U2OS PGC1a acetylation AlphaLISA, overnight, 0 = neutral, -100 = inhibitor control; series mostly up to 19.5 µM; activation (acetylation increase): at the top concentration. In general terms: Bead proximity is the source of the signal in Alpha formats.
Turning to `COc1ccccc1NS(=O)(=O)c1cc(NC(=O)c2[nH]c(C)c(C(C)=O)c2C)ccc1N1CCOCC1`, the “activation (acetylation increase)” value was 38.3%.

With `CCCCCCNC(=O)O[C@@]12CN(S(=O)(=O)c3ccc(C)cc3)C[C@]1(O)Cn1c(=O)n(CCCCCC)c(=O)n1C2`, the “activation (acetylation increase)” value was -18.4%.

Regarding `O=C(O)c1cc(-c2ccc3c(c2)OCO3)nc2ccccc12`, the “activation (acetylation increase)” value was -21.2%.

Consider `O=C(Nc1cccc(Cl)c1)Nc1ccc2c(c1)OCO2`, for which the “activation (acetylation increase)” value was 8.19%.

Take `COc1ccc(NC(=O)[C@H](Cc2c[nH]c3ccccc23)NC(=O)[C@@H]2Cc3ccccc3CN2)cc1`: the “activation (acetylation increase)” value is 3.84%.

Regarding `Clc1ccc2nc(COc3ccccc3)[nH]c2c1`, the “activation (acetylation increase)” value was 35%.

Take `C[C@@H]1CN([C@H](C)CO)C(=O)c2cc(NC(=O)CCCCCC(=O)Nc3ccccc3N)ccc2O[C@H]1CN(C)S(=O)(=O)c1ccc(Cl)cc1`: the “activation (acetylation increase)” value was 12.1%.

Regarding `C[C@H](CO)N1C[C@H](C)[C@@H](CN(C)Cc2ccc(C(F)(F)F)cc2)OCc2cnnn2CCCC1=O`, the “activation (acetylation increase)” value is -39.1%.

As to `COc1ccc(C(NC(=O)c2c(F)c(F)c(F)c(F)c2F)c2ccccc2)cc1` (stereo not given), the “activation (acetylation increase)” value is -107%.

Regarding `CO[C@@H]1CN(C)C(=O)c2ccc(NS(C)(=O)=O)cc2OC[C@@H](C)N(Cc2nccs2)C[C@@H]1C`, the “activation (acetylation increase)” value is 9.44%.

In the case of `O=C(C[C@@H]1C[C@@H]2c3cc(NC(=O)C4CCC4)ccc3O[C@@H]2[C@@H](CO)O1)NCc1ccc(-c2ccccc2)cc1`, the “activation (acetylation increase)” value is 16.7% [at 21 µM].

As for `CC1=C(Cl)C2=NS(=O)(=O)CCN2C=C1Cl`, the “activation (acetylation increase)” value was -15.2%.

`O=C(c1ccc(Cl)cc1)C(Cn1cncn1)C(Sc1ccccc1)c1ccccc1` (stereo not given): the “activation (acetylation increase)” value was -26% [at 10 µM].

Regarding `CCCNC(=O)N(C)C[C@H]1Oc2cc(C#CCC(C)C)ccc2S(=O)(=O)N([C@@H](C)CO)C[C@H]1C`, the “activation (acetylation increase)” value was -22.8%.

On to `COc1cc(CCC(=O)Nc2cc(C)cc(C)c2)cc(OC)c1OC`, for which the “activation (acetylation increase)” value is 27.5%.

Turning to `Cc1ccc(S(=O)(=O)N(CC2CO2)c2ccccc2[N+](=O)[O-])cc1` (stereo not given), the “activation (acetylation increase)” value is 7.63%.

`O=S(=O)(O)c1nc2ccccc2n1Cc1ccc(Cl)cc1`: the “activation (acetylation increase)” value is 16% [at 10 µM].

For the compound `CC(C)c1ccccc1NC(=O)Cn1c(-c2ccccc2Cl)nc2ccccc21`, the “activation (acetylation increase)” value is 7.14%.

As to `O=S(=O)(c1ccc(N2CCC(c3ccc(Cl)cc3)=N2)cc1)N(CCO)CCO`, the “activation (acetylation increase)” value was -6.7%.

Take `COc1cccc(N2C(=NC(=O)c3ccccc3)SC3CS(=O)(=O)CC32)c1` (stereo not given): the “activation (acetylation increase)” value is -1.74%.

As to `CCOC(=O)c1ccc2[nH]c(C)c(CN3CCN(C)CC3)c(=O)c2c1`, the “activation (acetylation increase)” value was 20.5%.

On to `CC(Sc1nnc(N)s1)C(=O)Nc1ccc2c(c1)OCO2` (stereo not given), for which the “activation (acetylation increase)” value is -0.09%.

Turning to `CCCN(C)C[C@H]1Oc2cc(C#Cc3ccc(OC)cc3)ccc2S(=O)(=O)N([C@@H](C)CO)C[C@H]1C`, the “activation (acetylation increase)” value was -59.5%.

With `C[C@H](CO)N1C[C@H](C)[C@H](CN(C)C(=O)C2CCCCC2)Oc2cc(-c3ccccc3)ccc2S1(=O)=O`, the “activation (acetylation increase)” value was -2.64%.

In the case of `Cc1cc(N)c2cc(NC(=O)/C=C/c3ccccc3Cl)ccc2n1`, the “activation (acetylation increase)” value is -96.7%.

In the case of `COc1ccc(-c2cn[nH]c2-c2ccc(O)cc2O)cc1`, the “activation (acetylation increase)” value was -6.54%.

Regarding `O=C(CCCc1cccs1)NCCc1c[nH]c2ccccc12`, the “activation (acetylation increase)” value was 13.6%.

Regarding `O=C(CN1C(=O)C2C3CC(C(Br)C3Br)C2C1=O)OCC(=O)c1cccc([N+](=O)[O-])c1` (stereo not given), the “activation (acetylation increase)” value was 20.3%.

As for `CC1=C(C(=O)OC(C)(C)C)C(c2ccc3ccccc3c2)NC(=O)N1C` (stereo not given), the “activation (acetylation increase)” value was 28.9%.

Consider `O=C(O)Cn1cc(C(=O)C(F)(F)F)c2ccccc21`, for which the “activation (acetylation increase)” value was -17.3%.

As to `O=C(Cn1cc(C(=O)c2cccs2)c2ccccc21)NCC1CCCO1` (stereo not given), the “activation (acetylation increase)” value was 20.3%.

Take `Cc1ccc(C(=O)Nc2nc(=O)n(C(=O)CC(C)C)s2)cc1`: the “activation (acetylation increase)” value is -21.6%.

Turning to `CN(C)c1ccc(/C=N/N(CCC#N)C2=NS(=O)(=O)c3ccccc32)cc1`, the “activation (acetylation increase)” value is 30.6%.

Regarding `O=C(COc1ccccc1Cl)Nc1ccc(Cl)cn1`, the “activation (acetylation increase)” value is -9.22%.

As for `COc1ccccc1C(=O)N1C(CC(=O)Nc2cc(Cl)ccc2C)C(=O)NC2CCCCC21` (stereo not given), the “activation (acetylation increase)” value is 35.7%.

`Cc1ccc(Sc2ncnc3onc(C)c23)c(C)c1`: the “activation (acetylation increase)” value is 23.8%.

On to `Cc1ccccc1CS(=O)(=O)c1nnc([C@H](CC(C)C)NC(=O)OC(C)(C)C)o1`, for which the “activation (acetylation increase)” value is -78.1%.

Take `COc1ccc(S(=O)(=O)N2CCC(C(=O)N3CCC(C(N)=O)CC3)CC2)cc1Cl`: the “activation (acetylation increase)” value was 19.4%.

`Cc1ccc(CN2CC(C(=O)N3CCN(S(=O)(=O)c4cccc(F)c4)CC3)CC2=O)cc1` (stereo not given): the “activation (acetylation increase)” value was -5.88%.

As to `CC(C)CC#Cc1ccc2c(c1)O[C@H](CN(C)C(=O)Cc1ccccc1)[C@H](C)CN([C@H](C)CO)S2(=O)=O`, the “activation (acetylation increase)” value is 20.7%.

In the case of `COCCn1c(C)c(C)c2c(NCCc3ccccc3)ncnc21`, the “activation (acetylation increase)” value was 11.3%.

Turning to `O=CNCCc1nc2ccccc2n1CCc1ccccc1`, the “activation (acetylation increase)” value was 15.8%.

For `CN1CCN(C2=C(Cl)C(=O)N(CCc3ccccc3)C2=O)CC1`, the “activation (acetylation increase)” value is -19.5%.

In the case of `Cc1ccc(-c2ccc(C3[C@@H]4CN(C(=O)Nc5ccc(C(F)(F)F)cc5)C[C@H]3N4)cc2)cc1` (stereo not given in full), the compound was called inactive.

Turning to `COCCNC(=O)CSc1nc2c(n1-c1ccccc1)CCCC2`, the “activation (acetylation increase)” value was 0.562%.
